Hit rate of the full screen: of about 290,000 compounds, about 27,000 (9.3%) were called active. The entries come from a sample that favours actives as a whole. Unmarked numbers belong to inactive results. No stated cut-off is given here; in the data, active means inhibition mostly above about 28% (no sharp cut-off); inactive means mostly below about 43%.

The experiment can be described thus: A qHTS for Small Molecule Inhibitors of Shiga Toxin. Further: 0% is about no effect. The note with it: Vero cells, Shiga toxin protein synthesis inhibition reporter; at 38.7 µM, active compounds read high. A general note: In qHTS, concentration-response curves come from the screen itself.
Take `COCCNC(=O)CCCN1C(=O)c2ccccc2Sc2ncccc21`: the inhibition – broadly, the relative decrease from the control value, in per cent – was -19.8%.
As to `Cc1cc(C)c(S(=O)(=O)c2ccc(F)cc2C)c(=O)[nH]1`, the inhibition was 3.7%.
Under `COc1ccc(C2Nc3ccccc3C(=O)N2c2ccc(F)cc2)cc1Cn1nnc2ccccc21` (stereo not drawn) stands -5.43%; under `Cc1occc(=O)c1OCc1ccc(F)cc1`, -2.22%; under `CCc1ccc(C(=O)COC(=O)c2ccco2)cc1`, 56.1% (active).
Under `O=C(NCc1cccs1)c1ccc(CS(=O)Cc2ccccc2Cl)o1` (stereo not drawn) stands -8.99%.
Consider `Clc1cccc(N=C2NN=C(c3ccc4c(c3)OCCO4)CS2)c1`, for which the inhibition is 95.2% (active).
Under `CC1CCN(C(=O)/C(=C\c2ccccc2F)NC(=O)c2ccccc2)CC1` stands -2.65%; under `C/C(=N\NC(=O)c1nc(C)cc(C)n1)c1ccccc1`, 86.5% (active).
In the case of `COc1ccc(-c2cc(C(=O)N3CCN(c4ccc(F)cc4)CC3)no2)cc1`, the inhibition was 11.7%.
`CCCc1nnc(NC(=O)c2cccs2)s1`: the inhibition was 39%.
Regarding `O=C(NCCS(=O)(=O)c1ccc(Br)cc1)c1ccccc1Cl`, the inhibition is -1.37%.
The result for `CCCC(=O)N(CCN1CCOCC1)c1nc2ccc(OCC)cc2s1` reads 1.4%; that for `C=CCn1c(SCc2ccc(C(=O)NCCO)cc2)nc2ccccc2c1=O`, -5.58%; that for `Cc1ccc(-c2ccnc3[nH]n(-c4ccccc4)c(=O)c23)cc1`, 17.7%.
Under `Cc1cc2[nH]ncc2cc1NC(=S)NC(=O)c1ccccc1` stands 34.9% (active).
The result for `Cc1c(CCC(=O)O)c(=O)oc2c(C)c(OCc3ccccc3Cl)ccc12` reads -3.03%.
Consider `Cc1nc2sc(C(=O)c3ccccc3)c(N)c2c2c1CCCC2`, for which the inhibition is 18.1% (active).
On to `Cc1ccc(S(=O)(=O)Cc2cc(-c3ccc(Cl)cc3)no2)cc1`, for which the inhibition was 8.79%.
As to `CCOC(=O)c1c(-c2ccccc2)oc2cc(Br)c(O)cc12`, the inhibition is -8.35%.
The result for `COc1ccc(/C=C/C(=O)c2ccc(OC)cc2O)cc1` reads 42.2% (active).
The result for `COc1cc(NS(=O)(=O)c2ccc(NC(=O)c3ccc([N+](=O)[O-])cc3)cc2)ncn1` reads -2.79%; that for `O=C(Nc1nnc(SCc2ccc(Cl)cc2Cl)s1)C1COc2ccccc2O1` (stereo not drawn), -4.34%.
Consider `COc1cccc(CCNC(=O)c2cccc(NC(=O)C3=C(C)OCCS3)c2)c1`, for which the inhibition is -2.41%.
Regarding `Cc1cc2c(cc1S(=O)(=O)CCC(=O)NCc1ccccc1)OCC(=O)N2`, the inhibition was 9.17%.
Under `O=c1[nH]c2ccc(S(=O)(=O)N3CCCC3)cc2[nH]1` stands -12.3%; under `CNC(=S)N/N=C/c1cn(Cc2ccc(C)cc2)c2ccccc12`, 21.9%; under `COc1ccc(-c2cc(C(=O)NC(C(=O)O)C(C)C)c(C)o2)cc1OC` (stereo not drawn), 46.9%.
Take `O=C1CCC(C(=O)N2CCCCO2)CN1Cc1cccc(C(F)(F)F)c1` (stereo not drawn): the inhibition is 29.5%.
Consider `COc1ccc(S(=O)(=O)Nc2ccccc2C(=O)N2CCCC2)cc1C`, for which the inhibition was 5.33%.
Under `CCN1CCCC1CNC(=O)c1cc2cc(OC)c(OC)cc2[nH]1` (stereo not drawn) stands -5.24%.
As to `O=C(c1ccc(Cl)cc1)c1cnc(Nc2ccccc2)s1`, the inhibition was 25.6%.
The result for `Cc1nc(-c2ccccc2)sc1C(=O)/C=C/N(C)C` reads 127% (active); that for `c1ccc(-n2ncc(-c3nn[nH]n3)n2)cc1`, -22.5%.
Take `CC1CC(=O)N(CC(=O)Nc2cccc(Cl)c2)c2ccccc2S1(=O)=O` (stereo not drawn): the inhibition is -4.68%.
On to `CCC(=O)Nc1cccc(NC(=O)CSc2nnnn2C2CCCC2)c1`, for which the inhibition was -2.63%.
The result for `O=C(Nc1cccnc1)c1cccc(S(=O)(=O)N2CCCC2)c1` reads 23.2%; that for `CCn1c(SCC(=O)NNC(=O)c2ccc(OC)cc2)nnc1C(C)C`, -2.63%; that for `Cc1cc(-n2cnc(-c3cn(C)nc3C)n2)no1`, 52.5% (active).
Under `Cc1ccc(OCC(=O)Nc2ccc(NC(=O)c3cccs3)cc2)c(C)c1` stands 25.9%.
For `Cc1ccsc1C(=O)N[C@@H](C)c1nnc2ccccn12`, the inhibition is -1.3%.
Under `CSc1nc2ccc(NC(=O)c3c(F)cccc3F)cc2s1` stands 90.3% (active); under `Cc1nc([N+](=O)[O-])cn1CC(=O)Nc1ccc(Cl)cc1`, -12.3%.
As for `C=CCOc1ccc(C(=O)Nc2ccccc2C(=O)N2CCCC2)cc1`, the inhibition is 13.9%.
Under `Cc1cccc(-c2nc3ccc(C(=O)NCCN4CCN(C)CC4)cc3nc2-c2cccc(C)c2)c1` stands -22.4%; under `Cc1cccc(C)c1NC(=O)CS(=O)CC(=O)N1CCN(c2ccccc2)CC1` (stereo not drawn), -9.06%.
The result for `COC(=O)c1ccc(COc2ccc(/C=C/C(=O)c3ccc(OC)c(CSCC(=O)O)c3)cc2OC)cc1` reads 10.1%; that for `COc1ccc(CN2CN(C3CCCC3)CSC2=S)cc1`, 17.5%.
The result for `O=C(NC1CCCC1)c1cc(-c2ccccc2)on1` reads 157% (active); that for `Cc1ccc(CN(CC(=O)NCC2CCCO2)S(=O)(=O)c2ccc(C)cc2)cc1` (stereo not drawn), -7.48%.
With `CC(=O)c1cccc(NC(=O)c2ccncc2)c1`, the inhibition is -0.119%.
Consider `COc1cc(C)cc(CN2CCC(Cc3ccccc3)CC2)c1O`, for which the inhibition was -4.61%.
In the case of `CCS(=O)(=O)Nc1ccc(C2=NN(C(C)=O)C(c3cccs3)C2)cc1` (stereo not drawn), the inhibition was 12.4%.
`CCOCCCN(C)C1CCN(C(=O)c2oc3ccccc3c2NC(=O)COc2cccc(C)c2)CC1`: the inhibition was -8.02%.
Consider `COC(=O)c1sc(N2CCN(Cc3ccccc3)CC2)nc1N`, for which the inhibition was -8.35%.
Under `S=C(Nc1cccc(Cl)c1)Nc1ccc2cn[nH]c2c1` stands 34.5%; under `CCS(=O)(=O)n1nc(-c2ccccc2)nc1SCc1ccccc1`, 115% (active).
In the case of `O=C(Nc1cc(C(=O)Nc2ccc(S(=O)(=O)O)cc2)cc(C(=O)Nc2ccc(S(=O)(=O)O)cc2)c1)Nc1cc(C(=O)Nc2ccc(S(=O)(=O)O)cc2)cc(C(=O)Nc2ccc(S(=O)(=O)O)cc2)c1`, the inhibition was -5.01%.
The result for `OCCCN1c2ccccc2Nc2nnc(-c3ccccc3)cc21` reads 57.2% (active); that for `O=S(=O)(c1ccccc1)N(Cc1cccc(F)c1)c1ccccc1`, -4.98%; that for `CN(CC1CCCN(CCc2cccc(C(F)(F)F)c2)C1)C(=O)c1ccc2nc[nH]c2c1` (stereo not drawn), -2.32%.
The result for `O=c1c(Cl)c(NC2CC2)cnn1-c1ccccc1` reads 107%.
Take `CCOC(=O)N1CCN(Cc2nc3cc(NC(=O)CC)ccc3n2CC)CC1`: the inhibition is -2.96%.
Under `COC(=O)c1ccccc1NC(=O)c1ccc(C#N)cc1` stands 8.5%; under `CC(C)[C@@H]1COC(c2cccc(C3=N[C@H](C(C)C)CO3)c2)=N1`, 46.5% (active); under `Cc1cccn2c(=O)c(/C=C(\C#N)C(N)=O)c(N3CCCCCC3)nc12`, -3.79%.
The result for `CN(Cc1ccc(F)cc1)C(=O)COc1ccc2ccccc2c1` reads 26.4%; that for `Cc1ccc(Nc2nc(-c3ccc(O)cc3O)cs2)nc1`, 67.2% (active).
Under `O=C(CSC1=NCCS1)Nc1nc(-c2ccccc2)cs1` stands 29.7%; under `CS(=O)(=O)N(CC(=O)N1CCN(Cc2ccccc2)CC1)c1ccc2c(c1)OCCO2`, -18.5%.
Consider `Cc1nc(SCC(=O)Nc2cc(C)on2)c2c(C)c(C)sc2n1`, for which the inhibition is 12.3%.
As for `CCOc1ccc(N(CC(=O)NCCc2ccc(F)cc2)S(=O)(=O)c2ccccc2)cc1`, the inhibition is 10.2%.
Under `COc1ccc(-c2c(-c3ccc(OC)cc3O)nc(C)nc2C(F)(F)F)cc1` stands 2.92%; under `Cc1nc(-c2ccc(Cl)cc2)sc1C1(C)CC(c2ccccc2F)=NO1` (stereo not drawn), 42% (active); under `NC(=O)CN1CCCC1c1ccc2c(c1)OCCO2` (stereo not drawn), -2.56%.
The result for `O=C(Nc1ccccc1F)c1ccccc1-c1ccccc1` reads 7.36%.
Under `Cc1ccc(NC(=O)/C(=C\c2ccccc2)NC(=O)c2ccco2)cc1` stands 15.6%; under `NS(=O)(=O)c1ccc(CCNC(=O)c2nc(CS(=O)(=O)c3ccc(Cl)cc3)no2)cc1`, -2.78%; under `O=C(CSc1nnc2n1CCCN2)c1ccccc1`, 53.5% (active).
Regarding `CC1(C)C2CCC1(CS(=O)(=O)NCCc1c[nH]c3ccccc13)C(=O)C2` (stereo not drawn), the inhibition is 23.7%.
The result for `O=C(Nc1ncc([N+](=O)[O-])s1)C1COc2ccccc2O1` (stereo not drawn) reads 93.4% (active); that for `Cc1cccc(C(=O)Nc2ccccc2C(=O)NCc2cccnc2)c1`, -16.9%; that for `COc1cc(OC)c(C(=O)Nc2ccc(N(C)C)cc2)cc1OC`, 77.9% (active).
Under `CN1CCN(C(=O)/C(=C\c2ccc3c(c2)OCO3)NC(=O)c2cccs2)CC1` stands -3.92%.
Under `CCCn1nnnc1NCc1ccc(CC)cc1` stands -8.65%; under `O=C(c1cccc(C(=O)N2CCN(c3ccc(F)cc3)CC2)c1)N1CCN(c2ccc(F)cc2)CC1`, -8.51%.
Regarding `CC(C)=C1SC(N2CCN(c3cccc(C)c3)CC2)=NC1=O`, the inhibition is -21.2%.
For `CCOc1ccc(CN(C)C(=O)c2ccc(=O)[nH]c2)cc1`, the inhibition is -3.04%.
The result for `COc1ccc(C(=O)COC(=O)c2ccc3ccccc3n2)cc1` reads 28.4%.
Consider `O=C(CCSc1ccccc1)N1CCN(c2ccccc2F)CC1`, for which the inhibition was 95.5% (active).
Under `O=C(Nc1cccc2ncccc12)c1ccc(-c2ccc(Cl)cc2Cl)o1` stands -17.2%.
Under `CC1CCN(C2=NC(=O)/C(=C/c3ccc(O)cc3)S2)CC1` stands 38.6%; under `COc1cc(NC(=O)Nc2ccc(C)cc2)cc([N+](=O)[O-])c1`, -2.21% (active); under `O=C(Nc1cccc(-c2nc3ncccc3o2)c1)c1ccco1`, 1.9%.
With `Cc1ccnc(NS(=O)(=O)c2ccc(NC(=O)c3oc4ccccc4c3C)cc2)n1`, the inhibition was -19.8%.
Under `O=[N+]([O-])c1cnc2ccc3ccccc3c2c1` stands 27.3%; under `S=C(NCc1ccc(Cl)cc1)NC1CCCCC1`, -6.42%; under `Clc1ccc(Nc2nc(-c3cccs3)cs2)nc1`, 70.3% (active).

The values are drawn from PubChem BioAssay AID2315 (National Center for Advancing Translational Sciences (NCATS), 2010).
